Experimental data published in PubChem BioAssay (Tox21).
Several values for one entry are separate records, joined by “and”; a condition that tells them apart may be missing. Equal entries are not always repeated. Records with an inconclusive call do not appear. Activity calls are given as the source filed them. Calls follow the shape of the dose curve; as a rule, active = well fitted cell-killing curve with a large enough effect in the repeat runs; inconclusive = weak or mixed curves, or effect the other way; inactive = flat fitted curve, though single readings scatter.

assay: cAMP Responsive Elements (CRE) small molecule antagonists, cell-based qHTS assay: qHTS cell viability counter screen (AID 2060913); conditions: CRE-bla HEK293T viability, CellTiter-Glo luminescence, 5 h; series mostly up to 92.4 µM; viability change, negative = cytotoxic: at the top concentration; also: nearly all actives have a fitted effect of over 40% in size
Outline: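 HEK293T CRE-bla, 2,000 cells/well, 18 h preincubation; cpd in DMSO + NKH477 0.25 uM final, 3 h 37 C/5% CO2; LiveBLAzer 2 h RT, then CellTiter-Glo 30 min RT, luminescence.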
% is scaled to controls: 0 for no effect and ±100 for the full control effect; potency is read from the fitted curve at half-maximal effect.

Row | Compound | Potency | viability change, negative = cytotoxic
1 | Nc1cccc(Cl)c1 | inactive | –
2 | CCN(CC)N=O | inactive | –
3 | CCC#N | – | -6.76% (inactive)
4 | COc1ccc(C=O)cc1 | inactive | –
5 | Clc1c(Cl)c(Cl)c(Cl)c(Cl)c1Cl | – | 2.46% [at 8.39 µM] (inactive)
6 | CN=C=S | inactive | –
7 | CC(=O)c1ccc(-c2ccccc2)cc1 | – | -1.32% (inactive)
8 | CC(=O)[C@H]1CC[C@H]2[C@@H]3CC[C@H]4C[C@](C)(O)CC[C@]4(C)[C@H]3CC[C@]12C | – | 0.932% [at 42.5 µM] (inactive)
9 | CCOP(=O)(OCC)Oc1cc(C)nc(C(C)C)n1 | – | -1.2% (inactive)
10 | O=[N+]([O-])c1cc(Cl)c(Cl)c(Cl)c1 | – | 2.78% (inactive)
11 | CN[C@@H](C)[C@H](O)c1ccccc1 | – | -1.12% [at 42.5 µM] (inactive)
12 | O=S(=O)(O)O | inactive | –
13 | [O-][Cl+3]([O-])([O-])O | – | 2.11% (inactive)
14 | CCC[CH2][Sn]([Cl])([Cl])[CH2]CCC | 17.4 µM (active) and 18 µM (active) | –
15 | Cc1ncsc1CCCl | – | -0.846% [at 42.5 µM] (inactive)
16 | Oc1cccc(Cl)c1 | – | -0.325% (inactive)
17 | C[C@]12C/C(=C/O)C(=O)C[C@@H]1CC[C@@H]1[C@@H]2CC[C@@]2(C)[C@H]1CC[C@]2(C)O | – | -9.26% [at 42.5 µM] (inactive)
18 | COc1nc(C)nc(NC(=O)NS(=O)(=O)c2ccccc2Cl)n1 | – | 0.336% (inactive)
19 | CC(C)CBr | – | 9.5% (inactive)
20 | Nc1ccc(Cc2ccc(N)cc2)cc1 | inactive | –

Row | Compound | Potency | viability change, negative = cytotoxic
21 | CCCC[P+](CC)(CCCC)CCCC (tested in a mixture with another compound) | – | -11.1% (inactive)
22 | CN(C)c1nc(=O)n(C2CCCCC2)c(=O)n1C | inactive | –
23 | Cn1cc(C2=C(c3cn(C4CCN(Cc5ccccn5)CC4)c4ccccc34)C(=O)NC2=O)c2ccccc21 | – | 1.13% [at 42.5 µM] (inactive)
24 | CC(C)(Cl)Cl | inactive | –
25 | c1ccc(Nc2ccc3ccccc3c2)cc1 | inactive | –
26 | O=S(=O)(c1ccc(Cl)cc1)c1cc(Cl)c(Cl)cc1Cl | inactive | –
27 | O=C(O)C(F)(F)C(F)(F)C(F)(F)C(F)(F)C(F)(F)C(F)(F)C(F)(F)C(F)(F)C(F)(F)F | – | 7.1% (inactive)
28 | S=C1NCCN1 | inactive | –
29 | COCC(=O)N(c1c(C)cccc1C)N1CCOC1=O | – | 4.55% (inactive)
30 | O=[N+]([O-])CCO | – | 10.4% (inactive)
31 | O=C(CCl)c1ccccc1 | inactive | –
32 | COC(C)(C)C | – | -15.8% (inactive)
33 | CC(=O)c1cc(C(C)(C)C)cc2c1CCC2(C)C | – | -2.05% (inactive)
34 | CO[C@@H]1[C@H](OC(=O)NC(=O)CCl)CC[C@]2(CO2)[C@H]1[C@@]1(C)O[C@@H]1CC=C(C)C | – | 9.39% [at 18.9 µM] (inactive)
35 | CCOC(=O)C(SP(=S)(OC)OC)c1ccccc1 (stereo not given) | – | 2.66% (inactive)
36 | CCOC(=O)OC1=C(c2cc(C)ccc2C)C(=O)NC12CCC(OC)CC2 (stereo not given) | – | 9.07% (inactive)
37 | CCCC(C)(COC(N)=O)COC(=O)NC(C)C (stereo not given) | inactive | –
38 | ClC(Cl)=C(c1ccc(Cl)cc1)c1ccc(Cl)cc1 | inactive | –
39 | O=C(O)c1cccc(Cl)c1 | – | 3.39% (inactive)
40 | CCc1ccc(C(=O)NN(C(=O)c2cc(C)cc(C)c2)C(C)(C)C)cc1 | – | -1.73% (inactive)

assay: cAMP Responsive Elements (CRE) small molecule agonists, cell-based qHTS assay: qHTS cell viability counter screen (AID 2060914); conditions: CRE-bla HEK293T viability, CellTiter-Glo luminescence, 5 h; series mostly up to 92.4 µM; activity change, negative = cytotoxicity: at the top concentration; also: nearly all actives have a fitted effect of over 50% in size
Outline: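 Luminescence read-out (CellTiter-Glo, 30 min RT) of ATP-based viability in CRE-bla HEK 293T cells, run in the same wells as the β-lactamase reporter assay after 3 h compound treatment at 37 °C.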

Row | Compound | Potency | activity change, negative = cytotoxicity
41 | Nc1cccc(Cl)c1 | inactive | –
42 | CCN(CC)N=O | – | -12.7% (inactive)
43 | CCC#N | – | 8.94% (inactive)
44 | COc1ccc(C=O)cc1 | inactive | –
45 | Clc1c(Cl)c(Cl)c(Cl)c(Cl)c1Cl | – | 9.47% [at 8.39 µM] (inactive)
46 | CN=C=S | inactive | –
47 | CC(=O)c1ccc(-c2ccccc2)cc1 | – | 0.957% (inactive)
48 | CC(=O)[C@H]1CC[C@H]2[C@@H]3CC[C@H]4C[C@](C)(O)CC[C@]4(C)[C@H]3CC[C@]12C | – | -0.451% [at 42.5 µM] (inactive)
49 | CCOP(=O)(OCC)Oc1cc(C)nc(C(C)C)n1 | – | -0.118% (inactive)
50 | O=[N+]([O-])c1cc(Cl)c(Cl)c(Cl)c1 | – | 3.32% (inactive)
51 | CN[C@@H](C)[C@H](O)c1ccccc1 | – | -2.08% [at 42.5 µM] (inactive)
52 | O=S(=O)(O)O | inactive | –
53 | [O-][Cl+3]([O-])([O-])O | – | -9.85% (inactive)
54 | CCC[CH2][Sn]([Cl])([Cl])[CH2]CCC | 31 µM (active) and 30.6 µM (active) | –
55 | Cc1ncsc1CCCl | – | -0.721% [at 42.5 µM] (inactive)
56 | Oc1cccc(Cl)c1 | – | 0.356% (inactive)
57 | C[C@]12C/C(=C/O)C(=O)C[C@@H]1CC[C@@H]1[C@@H]2CC[C@@]2(C)[C@H]1CC[C@]2(C)O | inactive | –
58 | COc1nc(C)nc(NC(=O)NS(=O)(=O)c2ccccc2Cl)n1 | – | 3.09% (inactive)
59 | CC(C)CBr | – | 3.79% (inactive)
60 | Nc1ccc(Cc2ccc(N)cc2)cc1 | inactive | –

Row | Compound | Potency | activity change, negative = cytotoxicity
61 | CCCC[P+](CC)(CCCC)CCCC (tested in a mixture with another compound) | – | -9.12% (inactive)
62 | CN(C)c1nc(=O)n(C2CCCCC2)c(=O)n1C | inactive | –
63 | Cn1cc(C2=C(c3cn(C4CCN(Cc5ccccn5)CC4)c4ccccc34)C(=O)NC2=O)c2ccccc21 | – | 17.6% [at 42.5 µM] (inactive)
64 | CC(C)(Cl)Cl | inactive | –
65 | c1ccc(Nc2ccc3ccccc3c2)cc1 | – | -24.5% (inactive)
66 | O=S(=O)(c1ccc(Cl)cc1)c1cc(Cl)c(Cl)cc1Cl | inactive | –
67 | O=C(O)C(F)(F)C(F)(F)C(F)(F)C(F)(F)C(F)(F)C(F)(F)C(F)(F)C(F)(F)C(F)(F)F | – | 16.1% (inactive)
68 | S=C1NCCN1 | inactive | –
69 | COCC(=O)N(c1c(C)cccc1C)N1CCOC1=O | – | -1.98% (inactive)
70 | O=[N+]([O-])CCO | – | -11.9% (inactive)
71 | O=C(CCl)c1ccccc1 | inactive | –
72 | COC(C)(C)C | – | -7.63% (inactive)
73 | CC(=O)c1cc(C(C)(C)C)cc2c1CCC2(C)C | – | 2.13% (inactive)
74 | CO[C@@H]1[C@H](OC(=O)NC(=O)CCl)CC[C@]2(CO2)[C@H]1[C@@]1(C)O[C@@H]1CC=C(C)C | – | 13.5% [at 18.9 µM] (inactive)
75 | CCOC(=O)C(SP(=S)(OC)OC)c1ccccc1 (stereo not given) | – | -8.32% (inactive)
76 | CCOC(=O)OC1=C(c2cc(C)ccc2C)C(=O)NC12CCC(OC)CC2 (stereo not given) | – | 11.8% (inactive)
77 | CCCC(C)(COC(N)=O)COC(=O)NC(C)C (stereo not given) | inactive | –
78 | ClC(Cl)=C(c1ccc(Cl)cc1)c1ccc(Cl)cc1 | – | -10.6% (inactive)
79 | O=C(O)c1cccc(Cl)c1 | – | -15.8% (inactive)
80 | CCc1ccc(C(=O)NN(C(=O)c2cc(C)cc(C)c2)C(C)(C)C)cc1 | – | 6.84% (inactive)
